Pf growth 48h: inhibits P. falciparum growth in the first generation, 48 h; P. falciparum luciferase growth in erythrocytes, 48 h; Potency, µM (highest dose often 28.7 µM), for the others: at the top dose activity change, negative = inhibition, most hits filed as inhibitors; hit rate 5.9% among 310,000; AID 504832; also: potency is read from the fitted curve at half-maximal effect; % is scaled to controls: 0 for no effect and ±100 for the full control effect
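Luminescence readout; reporter = integrated firefly luciferase in P. falciparum. RBC culture at 2% hematocrit, 0.1% parasitemia final, 37 C/5% CO2; decreased signal taken as growth inhibition.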
Pf growth 96h: P. falciparum growth inhibition at 96 hour, primary screen for plastid delayed-death inhibitors | P. falciparum luciferase reporter growth, 96 h | Potency, µM (highest dose often 28.7 µM), without a hit: at the highest dose activity change, negative = inhibition, actives largely listed as inhibitors | hit rate 6.9% among 320,000 | AID 504834; also: potency is read from the fitted curve at half-maximal effect; % is scaled to controls: 0 for no effect and ±100 for the full control effect
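Luminescence readout: decreased luciferase signal marks inhibited growth of reporter-expressing P. falciparum in infected red cells (2% hematocrit, 0.05% parasitemia final), exposed to compound two generations (96 h, 37 C, 5% CO2).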
CHX counter: affects cycloheximide protein synthesis inhibition readout, counter-screen; cell reporter, cycloheximide protein synthesis inhibition counterscreen; max response, %; hit rate 12% among 300,000; AID 2314; in the data active = max response mostly above about 13%, no sharp cut-off; inactive = mostly below about 14%; also: read at 38.3 µM for the half of the compounds with a filed dose; 0% is about no effect
HCMV antiviral: inhibitors of human cytomegalovirus | hit rate 4.5% among 410,000 | activity change, negative = inhibition, % at 57.5 µM | HFF cells, HCMV-luciferase reporter, 72 h; stronger effect = lower value; in the data active = activity change below about -60%; inconclusive = no clear call, values can overlap the other calls; inactive = above about -39%; also: % is scaled to controls: 0 for no effect and ±100 for the full control effect
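After 16 h attachment at 37C, HFF cells received test compound and HCMV-luciferase (1 PFU/cell); reporter luminescence read 72 h later, data normalized against buffer-only and known inhibitor Salinomycin.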
Shiga inhibitor: blocks Shiga toxin action in Vero cells | Vero cells, Shiga toxin protein synthesis inhibition reporter | inhibition, % at 38.7 µM | hit rate 9.2% among 290,000 | AID 2315; in the data active = inhibition mostly above about 28%, no sharp cut-off; inactive = mostly below about 43%; also: 0% is about no effect
Numbers without * were called inactive; [ ] = another dose, or the depositor's remark. In the library only some 20% were active in any assay of this set; here they are far more common. Unless noted, calls follow the shape of the dose curve; as a rule, active = well fitted inhibition curve with a large enough effect; inconclusive = small, poorly fitted or top-dose-only effect, or another doubt; inactive = no such curve, though single readings can be large or run the other way.

Results for Cc1nn(-c2ccccc2)c(C)c1C(=O)OCC(=O)N(C)C1CCS(=O)(=O)C1 (stereo not drawn) ?
Pf growth 48h: 139%; Pf growth 96h: 169%; CHX counter: 33*; HCMV antiviral: 89; Shiga inhibitor: 61*

What do the screens show for `O=C(NCc1cccs1)c1cnc(Cl)c(Cl)c1`?
Pf growth 48h: 10%; Pf growth 96h: 9%; CHX counter: 30*; HCMV antiviral: -3; Shiga inhibitor: 45*

What do the screens show for `Cc1ccc(-c2noc(-c3ccccc3C(=O)N3CCCC3)n2)cc1`?
Pf growth 48h: 0%; Pf growth 96h: 22%; CHX counter: 35*; HCMV antiviral: 73; Shiga inhibitor: 54*

How did Cc1csc(N/N=C/c2c(F)cccc2Cl)n1 do in these assays?
Pf growth 48h: 109%; Pf growth 96h: 96%; CHX counter: 38*; HCMV antiviral: 49; Shiga inhibitor: 86*

What do the screens show for `COc1ccc(C(C(=O)NCC2CCCO2)N(Cc2cccs2)C(=O)c2snc(C(N)=O)c2N)cc1` (stereo not drawn)?
Pf growth 48h: inconclusive; Pf growth 96h: inconclusive; CHX counter: -4; HCMV antiviral: -101*; Shiga inhibitor: 6

How did CCOC(=O)C1CN(S(=O)(=O)c2ccc(Cl)cc2)c2cc(S(=O)(=O)CC)ccc2O1 (stereo not drawn) do in these assays?
Pf growth 48h: inconclusive; Pf growth 96h: -29%; CHX counter: -5; HCMV antiviral: 0; Shiga inhibitor: 29

Results for O=S(=O)(c1ccc(Cl)cc1)N1CCN(c2nc(-c3cccs3)nc3ccccc23)CC1 ?
Pf growth 48h: 3.7µM*; Pf growth 96h: 1.5µM*; CHX counter: -3; HCMV antiviral: 13; Shiga inhibitor: 14

How did COc1ccc(CC(=O)NCc2cccs2)cc1OC do in these assays?
Pf growth 96h: inconclusive; CHX counter: -2; HCMV antiviral: 5; Shiga inhibitor: -16

How did CCNC(=S)N(CCc1c(C)[nH]c2ccccc12)Cc1cccnc1 do in these assays?
Pf growth 96h: 35%; CHX counter: -5; HCMV antiviral: -9; Shiga inhibitor: -5

Results for CCCNC(=O)Nc1ccc2c(c1)OC[C@H](C)N(C(=O)C1CCCCC1)C[C@@H](C)[C@H](OC)CN(C)C2=O ?
HCMV antiviral: -9

What do the screens show for `O=C(OCc1ccccc1Cl)c1ccc(-n2cnnc2)cc1`?
Pf growth 48h: 6%; Pf growth 96h: 2%; CHX counter: -1; HCMV antiviral: -23; Shiga inhibitor: -13

What do the screens show for `NC(=O)C1CCN(C(=O)CCSCc2ccccc2)CC1`?
Pf growth 48h: inconclusive; Pf growth 96h: inconclusive; CHX counter: 24*; HCMV antiviral: 62; Shiga inhibitor: 7

What do the screens show for `CCC(C)n1c(=N)c(C(=O)NCc2ccccc2)cc2c(=O)n3cc(C)ccc3nc21` (stereo not drawn)?
HCMV antiviral: -73*

What do the screens show for `C(=C1/CCCC2=C1Nc1ncnn1C2c1ccccc1)/c1ccccc1` (stereo not drawn)?
Pf growth 48h: 12µM*; Pf growth 96h: -9%; CHX counter: -3; Shiga inhibitor: -15

How did Cc1c(CCC(=O)NCCCn2ccnc2)c(=O)oc2cc3occ(C(C)(C)C)c3cc12 do in these assays?
Pf growth 48h: inconclusive; Pf growth 96h: inconclusive; CHX counter: -5; HCMV antiviral: inconclusive; Shiga inhibitor: -6

What do the screens show for `CC(C)c1ccc2[nH]c3c(c2c1)[C@@H]1CCN2C(=O)CCC[C@H](C3)[C@H]12`?
Pf growth 48h: 8%; Pf growth 96h: inconclusive; CHX counter: 22*; HCMV antiviral: 6; Shiga inhibitor: 35*

What do the screens show for `CC(NS(=O)(=O)/C=C/c1ccccc1)c1ccccc1` (stereo not drawn)?
Pf growth 48h: 0%; Pf growth 96h: 5%; CHX counter: 1; HCMV antiviral: inconclusive; Shiga inhibitor: -5

How did Cc1cccc(NC(=O)NCc2ccc3c(c2)OCO3)c1 do in these assays?
Pf growth 48h: 132%; Pf growth 96h: inconclusive; CHX counter: 39*; HCMV antiviral: 56; Shiga inhibitor: 79*

What do the screens show for `CN(C)CCN(C(=O)c1ccc2c(c1)OCCO2)c1nc2cc3c(cc2s1)OCO3`?
Pf growth 48h: -2%; Pf growth 96h: 5%; CHX counter: 55*; Shiga inhibitor: 71

Results for COc1ccc(/C=C2\CCn3c2nc2cc(C(=O)O)ccc2c3=O)cc1OC ?
Pf growth 48h: 89%; Pf growth 96h: -17%; CHX counter: -3; HCMV antiviral: -35; Shiga inhibitor: -4

Results for Cc1cc(-c2csc(NC(=O)c3ccc(=O)[nH]c3)n2)c(C)n1Cc1ccco1 ?
Pf growth 48h: -1%; Pf growth 96h: inconclusive; CHX counter: 1; HCMV antiviral: inconclusive; Shiga inhibitor: 10

What do the screens show for `CCOc1cccc(C(=O)N2CCCCC2c2cccnc2)c1` (stereo not drawn)?
Pf growth 48h: 9.3µM*; Pf growth 96h: 53%; CHX counter: 3; HCMV antiviral: 30; Shiga inhibitor: 6

Results for CCCCN(CCCC)C(=O)c1cn(CC)c2cc(N3CCN(C)CC3)c(F)cc2c1=O ?
Pf growth 48h: inconclusive; Pf growth 96h: -26%; CHX counter: -2; HCMV antiviral: -66*; Shiga inhibitor: -2

How did COc1ccc(/C=N/NC(=O)c2ccc3c(c2)OCO3)cc1 do in these assays?
Pf growth 48h: -15%[0.00184 µM]; Pf growth 96h: -4%; CHX counter: 27*; HCMV antiviral: inconclusive; Shiga inhibitor: 102*

Results for COc1ccc(-c2oc3ncnc(NCCCN4CCOCC4)c3c2-c2ccc(OC)cc2)cc1 ?
Pf growth 48h: 5.2µM*; Pf growth 96h: 82%; CHX counter: 2; HCMV antiviral: inconclusive; Shiga inhibitor: -4

How did Cc1cc(N)n2nc(C)c(-c3ccc(Cl)cc3)c2n1 do in these assays?
Pf growth 48h: inconclusive; Pf growth 96h: -10%; CHX counter: 8; HCMV antiviral: -32; Shiga inhibitor: 6

What do the screens show for `O=C(NCCN1CCCCC1)c1ccc(Cn2c(SCc3ccc(F)cc3)nc3cccnc32)cc1`?
HCMV antiviral: 49

Results for Cc1cc(OCc2ccc(C(=O)NN=C3CCCC3)cc2)ccc1Cl ?
Pf growth 48h: 3%; Pf growth 96h: 0%; CHX counter: 57*; HCMV antiviral: -33; Shiga inhibitor: 85*

How did Cc1ccc2c(C)nc(NC3=NCN(Cc4ccccc4)CN3)nc2c1 do in these assays?
Pf growth 48h: inconclusive; Pf growth 96h: 36%; CHX counter: -3; Shiga inhibitor: -10

Results for N#CCSc1nnc(Cc2cccc3ccccc23)n1C1CCCCC1 ?
Pf growth 96h: inconclusive; CHX counter: -3; HCMV antiviral: -5; Shiga inhibitor: -19

What do the screens show for `Cc1ccc(NC(=O)c2ccco2)c([N+](=O)[O-])c1`?
Pf growth 48h: inactive; Pf growth 96h: inconclusive; CHX counter: 41*; HCMV antiviral: -30; Shiga inhibitor: 107*

What do the screens show for `COc1cc(NC(=O)COC(=O)/C=C/c2ccccc2Cl)cc(OC)c1`?
Pf growth 48h: 1%; Pf growth 96h: -15%; CHX counter: -2; HCMV antiviral: -103*; Shiga inhibitor: -4

Compound activity deposited in PubChem BioAssay by National Center for Advancing Translational Sciences (NCATS).
